Drawing on PMC7862700, “An all-to-all approach to the identification of sequence-specific readers for epigenetic DNA modifications on cytosine”, this text covers binding signal for two sequences.

Common to all, as to assay: DAPPL (digital affinity profiling via proximity ligation, sequencing); 10 mM Tris-HCl pH 7.5, 50 mM NaCl, 1 mM DTT, 4% glycerol, room temperature, 30 min; GST-TFs on glutathione beads, 16-mer random dsDNA library, 0.1% formaldehyde crosslink after washing; high values mean tight binding
Holding throughout (settings): protein: recombinant; tags: N-terminal GST; dsDNA, one strand shown

One experiment addresses T1, GABPA (Homo sapiens, UniProt Q06546 1-454).
T1 sequence: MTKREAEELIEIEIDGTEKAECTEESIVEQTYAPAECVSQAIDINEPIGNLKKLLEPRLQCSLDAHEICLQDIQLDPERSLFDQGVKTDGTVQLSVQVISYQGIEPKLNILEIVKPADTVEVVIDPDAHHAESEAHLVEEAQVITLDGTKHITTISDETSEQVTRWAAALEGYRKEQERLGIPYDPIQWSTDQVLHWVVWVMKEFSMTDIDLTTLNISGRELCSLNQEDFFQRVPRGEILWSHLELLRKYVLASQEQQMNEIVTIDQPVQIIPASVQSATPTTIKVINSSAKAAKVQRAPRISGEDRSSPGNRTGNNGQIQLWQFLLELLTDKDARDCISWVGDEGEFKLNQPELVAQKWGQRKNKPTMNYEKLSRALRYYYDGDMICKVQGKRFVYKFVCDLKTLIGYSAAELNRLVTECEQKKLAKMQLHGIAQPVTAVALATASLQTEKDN
In a few lines:
(§1)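 A tag-only sample was pooled with DNA-barcoded human transcription factors that had been expressed in yeast as GST fusions and captured on glutathione beads. The pools were incubated for 30 min at room temperature with 200 nmole of a random double-stranded 16-mer DNA library in Tris/NaCl/DTT/glycerol buffer, then washed, crosslinked with 0.1% formaldehyde, proximity-ligated (BsaI/T4 ligase, 1 h, 37 °C), PCR-amplified and sequenced on an Illumina NextSeq500. Binding signal is each hexamer's read frequency for a factor divided by its frequency for the tag-only sample.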

In another experiment the target is T2, ERG (Homo sapiens, UniProt P11308 1-479).
T2 sequence: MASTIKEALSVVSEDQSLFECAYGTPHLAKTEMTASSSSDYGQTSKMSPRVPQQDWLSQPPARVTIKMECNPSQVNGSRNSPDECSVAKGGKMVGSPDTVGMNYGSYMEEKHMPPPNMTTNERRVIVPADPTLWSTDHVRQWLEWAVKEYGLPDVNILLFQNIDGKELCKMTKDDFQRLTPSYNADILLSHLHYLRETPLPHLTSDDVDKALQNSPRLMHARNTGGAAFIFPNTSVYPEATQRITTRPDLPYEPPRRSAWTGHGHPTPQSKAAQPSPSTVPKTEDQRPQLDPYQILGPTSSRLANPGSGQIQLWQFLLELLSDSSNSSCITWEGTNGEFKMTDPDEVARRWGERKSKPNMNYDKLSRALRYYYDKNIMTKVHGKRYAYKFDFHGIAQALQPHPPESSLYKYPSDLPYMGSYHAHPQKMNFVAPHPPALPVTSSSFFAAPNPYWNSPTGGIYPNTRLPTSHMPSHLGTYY
The gist of the method:
as §1

The target of the next experiment is T3, EHF (Homo sapiens, UniProt Q9NZC4 1-300).
T3 sequence: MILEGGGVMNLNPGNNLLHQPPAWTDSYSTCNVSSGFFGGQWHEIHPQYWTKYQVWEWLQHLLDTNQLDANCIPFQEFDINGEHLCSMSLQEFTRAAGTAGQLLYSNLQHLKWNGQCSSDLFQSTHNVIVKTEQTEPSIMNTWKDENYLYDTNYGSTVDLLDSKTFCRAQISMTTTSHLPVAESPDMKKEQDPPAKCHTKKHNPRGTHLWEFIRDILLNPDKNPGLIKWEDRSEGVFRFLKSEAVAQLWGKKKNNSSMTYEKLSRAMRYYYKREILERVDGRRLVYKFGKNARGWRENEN
In a few lines: as §1

A further experiment deals with SPIB (Homo sapiens, UniProt Q01892 1-262). In a few lines:
as §1

The target in another experiment is ETV5 (Homo sapiens, UniProt P41161 1-510). The gist of the method:
as §1

In a further experiment the target is T4, SPIC (Homo sapiens, UniProt Q8N5J4 1-248).
T4 sequence: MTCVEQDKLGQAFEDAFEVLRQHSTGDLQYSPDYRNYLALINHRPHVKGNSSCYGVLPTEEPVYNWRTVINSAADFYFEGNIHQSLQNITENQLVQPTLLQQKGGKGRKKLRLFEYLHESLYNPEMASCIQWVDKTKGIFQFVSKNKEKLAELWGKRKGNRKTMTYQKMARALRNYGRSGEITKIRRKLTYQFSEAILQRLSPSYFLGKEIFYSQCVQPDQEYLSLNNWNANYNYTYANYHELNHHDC
In a few lines:
as §1

In the next experiment the target is ELF4 (Homo sapiens, UniProt Q99607 1-663). The gist of the method:
as §1

The target in another experiment is T5, ETV3L (Homo sapiens, UniProt Q6ZN32 1-361).
T5 sequence: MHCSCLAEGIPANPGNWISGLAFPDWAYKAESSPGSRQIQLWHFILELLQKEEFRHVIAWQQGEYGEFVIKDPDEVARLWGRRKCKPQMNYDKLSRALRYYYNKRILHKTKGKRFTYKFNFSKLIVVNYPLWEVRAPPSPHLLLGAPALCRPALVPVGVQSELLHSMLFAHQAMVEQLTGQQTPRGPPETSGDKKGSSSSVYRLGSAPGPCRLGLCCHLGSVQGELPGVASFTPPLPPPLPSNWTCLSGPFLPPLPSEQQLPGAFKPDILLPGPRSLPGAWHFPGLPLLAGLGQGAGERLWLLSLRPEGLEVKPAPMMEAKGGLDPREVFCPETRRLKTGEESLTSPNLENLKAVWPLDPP
The gist of the method: as §1

Another experiment has as its target T6, ETS2 (Homo sapiens, UniProt P15036 1-469).
T6 sequence: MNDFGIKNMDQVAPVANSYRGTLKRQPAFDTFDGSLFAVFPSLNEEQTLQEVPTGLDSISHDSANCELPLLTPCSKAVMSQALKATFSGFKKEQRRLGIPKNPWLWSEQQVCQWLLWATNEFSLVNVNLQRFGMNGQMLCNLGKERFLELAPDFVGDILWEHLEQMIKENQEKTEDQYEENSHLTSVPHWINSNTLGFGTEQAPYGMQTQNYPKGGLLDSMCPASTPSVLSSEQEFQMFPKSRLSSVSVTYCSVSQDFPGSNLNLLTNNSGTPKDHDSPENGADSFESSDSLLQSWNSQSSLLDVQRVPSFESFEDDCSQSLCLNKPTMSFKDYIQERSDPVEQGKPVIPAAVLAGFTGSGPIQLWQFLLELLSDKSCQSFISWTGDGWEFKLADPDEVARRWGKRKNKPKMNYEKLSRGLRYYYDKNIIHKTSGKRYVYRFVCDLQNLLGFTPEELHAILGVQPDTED
In a few lines:
as §1

For another experiment, the target named is T7, ETV7 (Homo sapiens, UniProt Q9Y603 1-341).
T7 sequence: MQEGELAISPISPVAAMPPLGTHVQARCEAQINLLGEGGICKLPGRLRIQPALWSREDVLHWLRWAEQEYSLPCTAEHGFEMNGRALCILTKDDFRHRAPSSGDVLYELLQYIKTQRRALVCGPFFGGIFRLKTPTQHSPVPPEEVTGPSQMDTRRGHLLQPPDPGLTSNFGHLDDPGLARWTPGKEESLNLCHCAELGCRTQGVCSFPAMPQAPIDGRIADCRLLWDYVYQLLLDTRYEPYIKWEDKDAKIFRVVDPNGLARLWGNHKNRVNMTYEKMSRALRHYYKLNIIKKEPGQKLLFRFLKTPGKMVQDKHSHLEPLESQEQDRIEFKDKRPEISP
The gist of the method: as §1

The target of a further experiment is T8, ETV3 (Homo sapiens, UniProt P41162-2 1-143).
T8 sequence: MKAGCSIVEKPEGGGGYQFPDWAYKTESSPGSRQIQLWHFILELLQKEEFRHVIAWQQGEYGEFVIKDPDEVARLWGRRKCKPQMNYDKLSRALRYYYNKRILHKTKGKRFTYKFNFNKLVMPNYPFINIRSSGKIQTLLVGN
The gist of the method: as §1

Another experiment deals with T9, ELK1 (Homo sapiens, UniProt P19419 1-428).
T9 sequence: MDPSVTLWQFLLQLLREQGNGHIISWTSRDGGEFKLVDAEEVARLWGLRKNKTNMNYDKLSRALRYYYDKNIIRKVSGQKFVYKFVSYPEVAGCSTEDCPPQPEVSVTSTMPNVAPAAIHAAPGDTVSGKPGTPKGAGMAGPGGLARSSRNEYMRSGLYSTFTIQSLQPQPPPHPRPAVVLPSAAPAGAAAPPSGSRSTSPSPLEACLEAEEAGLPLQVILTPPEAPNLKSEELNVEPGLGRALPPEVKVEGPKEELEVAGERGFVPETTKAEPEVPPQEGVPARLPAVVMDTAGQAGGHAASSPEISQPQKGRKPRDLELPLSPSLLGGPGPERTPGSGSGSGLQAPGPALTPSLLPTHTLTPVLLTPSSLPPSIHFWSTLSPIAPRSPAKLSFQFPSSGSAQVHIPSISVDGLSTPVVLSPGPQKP
In a few lines: as §1

The target in the next experiment is ELF1 (Homo sapiens, UniProt P32519 1-619). In a few lines: as §1
Another experiment deals with T10, ELK4 (Homo sapiens, UniProt P28324-2 1-405).
T10 sequence: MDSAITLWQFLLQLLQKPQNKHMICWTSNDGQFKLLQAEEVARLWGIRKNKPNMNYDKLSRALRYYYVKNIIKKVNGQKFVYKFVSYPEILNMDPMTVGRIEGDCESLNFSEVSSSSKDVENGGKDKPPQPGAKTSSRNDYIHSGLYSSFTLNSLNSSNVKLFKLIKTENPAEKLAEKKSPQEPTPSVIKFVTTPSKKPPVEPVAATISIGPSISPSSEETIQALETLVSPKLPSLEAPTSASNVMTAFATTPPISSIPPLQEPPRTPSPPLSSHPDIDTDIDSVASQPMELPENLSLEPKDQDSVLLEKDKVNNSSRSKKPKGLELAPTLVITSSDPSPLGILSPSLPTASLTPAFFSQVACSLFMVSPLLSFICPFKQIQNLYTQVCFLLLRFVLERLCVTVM
In a few lines: as §1

The next experiment has as its target ETV1 (Homo sapiens, UniProt P50549 1-477). In a few lines: as §1
A further experiment deals with T11, ERF (Homo sapiens, UniProt P50548 1-548).
T11 sequence: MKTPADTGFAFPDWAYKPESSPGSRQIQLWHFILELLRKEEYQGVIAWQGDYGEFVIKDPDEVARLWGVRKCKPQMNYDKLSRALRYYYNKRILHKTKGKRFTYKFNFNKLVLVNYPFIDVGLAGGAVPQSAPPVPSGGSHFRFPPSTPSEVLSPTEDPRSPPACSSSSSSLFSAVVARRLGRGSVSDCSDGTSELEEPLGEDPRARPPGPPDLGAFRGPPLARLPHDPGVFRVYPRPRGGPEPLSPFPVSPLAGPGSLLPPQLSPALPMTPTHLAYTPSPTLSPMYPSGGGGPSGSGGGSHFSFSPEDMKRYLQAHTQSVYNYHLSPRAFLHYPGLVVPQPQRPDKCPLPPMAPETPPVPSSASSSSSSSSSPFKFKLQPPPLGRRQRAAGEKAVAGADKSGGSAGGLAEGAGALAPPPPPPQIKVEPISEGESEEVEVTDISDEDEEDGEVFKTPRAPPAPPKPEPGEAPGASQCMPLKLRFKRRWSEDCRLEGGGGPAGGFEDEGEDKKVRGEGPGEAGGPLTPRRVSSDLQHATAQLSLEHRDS
In a few lines:
as §1

Another experiment has as its target ETV6 (Homo sapiens, UniProt P41212 1-452). In a few lines: as §1

Sequence of SPIB (Q01892 whole entry): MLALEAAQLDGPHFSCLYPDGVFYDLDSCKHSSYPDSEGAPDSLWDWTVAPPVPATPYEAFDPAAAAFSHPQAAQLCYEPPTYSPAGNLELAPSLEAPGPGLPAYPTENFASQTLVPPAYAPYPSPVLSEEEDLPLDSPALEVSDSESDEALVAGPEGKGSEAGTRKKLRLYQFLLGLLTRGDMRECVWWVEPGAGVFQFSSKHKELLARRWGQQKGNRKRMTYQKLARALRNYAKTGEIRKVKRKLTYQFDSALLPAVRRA
Sequence of ETV5 (P41161 whole entry): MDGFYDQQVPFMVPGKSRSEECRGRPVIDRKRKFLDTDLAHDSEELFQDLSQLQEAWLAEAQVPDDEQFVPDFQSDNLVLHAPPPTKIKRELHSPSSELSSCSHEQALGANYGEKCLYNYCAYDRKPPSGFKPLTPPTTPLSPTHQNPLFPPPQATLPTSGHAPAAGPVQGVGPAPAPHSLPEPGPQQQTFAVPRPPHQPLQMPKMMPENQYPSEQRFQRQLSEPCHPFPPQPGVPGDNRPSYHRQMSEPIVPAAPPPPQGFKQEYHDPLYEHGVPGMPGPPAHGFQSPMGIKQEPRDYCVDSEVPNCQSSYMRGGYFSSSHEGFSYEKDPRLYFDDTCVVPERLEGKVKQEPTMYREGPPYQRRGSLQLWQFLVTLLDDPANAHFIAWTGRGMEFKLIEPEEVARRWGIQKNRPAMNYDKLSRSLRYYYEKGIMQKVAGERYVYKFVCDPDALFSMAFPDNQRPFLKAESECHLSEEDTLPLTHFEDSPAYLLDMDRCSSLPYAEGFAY
Sequence of ELF4 (Q99607 whole entry): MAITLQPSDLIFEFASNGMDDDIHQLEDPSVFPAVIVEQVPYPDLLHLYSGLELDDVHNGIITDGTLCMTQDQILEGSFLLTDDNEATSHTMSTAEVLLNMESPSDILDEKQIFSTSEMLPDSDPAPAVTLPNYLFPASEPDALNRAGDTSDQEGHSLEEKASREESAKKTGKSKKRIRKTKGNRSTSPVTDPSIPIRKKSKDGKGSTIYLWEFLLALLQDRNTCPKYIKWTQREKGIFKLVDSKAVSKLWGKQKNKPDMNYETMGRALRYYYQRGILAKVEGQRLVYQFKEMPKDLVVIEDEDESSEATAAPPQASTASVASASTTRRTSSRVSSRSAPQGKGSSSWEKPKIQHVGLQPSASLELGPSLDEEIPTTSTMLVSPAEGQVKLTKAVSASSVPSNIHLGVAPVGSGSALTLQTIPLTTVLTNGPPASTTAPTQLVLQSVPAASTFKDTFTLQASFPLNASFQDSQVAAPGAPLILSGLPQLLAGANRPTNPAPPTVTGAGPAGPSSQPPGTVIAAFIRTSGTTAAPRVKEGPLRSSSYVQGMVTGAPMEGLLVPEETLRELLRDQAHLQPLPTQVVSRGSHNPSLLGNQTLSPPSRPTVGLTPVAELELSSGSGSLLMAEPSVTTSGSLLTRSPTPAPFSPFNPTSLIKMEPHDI
Sequence of ELF1 (P32519 whole entry): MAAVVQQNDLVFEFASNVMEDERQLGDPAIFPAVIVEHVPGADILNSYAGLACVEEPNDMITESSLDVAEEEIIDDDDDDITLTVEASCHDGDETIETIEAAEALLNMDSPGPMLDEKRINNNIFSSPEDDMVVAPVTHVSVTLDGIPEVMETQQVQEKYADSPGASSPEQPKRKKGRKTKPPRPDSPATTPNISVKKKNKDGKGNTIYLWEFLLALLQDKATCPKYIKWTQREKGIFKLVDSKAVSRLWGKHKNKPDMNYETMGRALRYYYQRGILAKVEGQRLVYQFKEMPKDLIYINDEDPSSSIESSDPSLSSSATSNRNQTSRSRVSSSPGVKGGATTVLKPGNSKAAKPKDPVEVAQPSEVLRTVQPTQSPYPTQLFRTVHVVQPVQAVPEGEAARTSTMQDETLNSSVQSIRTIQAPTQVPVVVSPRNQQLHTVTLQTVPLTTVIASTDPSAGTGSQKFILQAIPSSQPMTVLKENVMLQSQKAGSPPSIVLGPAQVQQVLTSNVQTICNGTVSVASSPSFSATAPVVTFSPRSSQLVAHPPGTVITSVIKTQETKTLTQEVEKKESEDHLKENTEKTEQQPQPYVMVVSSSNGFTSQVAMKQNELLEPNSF
Sequence of ETV1 (P50549 whole entry): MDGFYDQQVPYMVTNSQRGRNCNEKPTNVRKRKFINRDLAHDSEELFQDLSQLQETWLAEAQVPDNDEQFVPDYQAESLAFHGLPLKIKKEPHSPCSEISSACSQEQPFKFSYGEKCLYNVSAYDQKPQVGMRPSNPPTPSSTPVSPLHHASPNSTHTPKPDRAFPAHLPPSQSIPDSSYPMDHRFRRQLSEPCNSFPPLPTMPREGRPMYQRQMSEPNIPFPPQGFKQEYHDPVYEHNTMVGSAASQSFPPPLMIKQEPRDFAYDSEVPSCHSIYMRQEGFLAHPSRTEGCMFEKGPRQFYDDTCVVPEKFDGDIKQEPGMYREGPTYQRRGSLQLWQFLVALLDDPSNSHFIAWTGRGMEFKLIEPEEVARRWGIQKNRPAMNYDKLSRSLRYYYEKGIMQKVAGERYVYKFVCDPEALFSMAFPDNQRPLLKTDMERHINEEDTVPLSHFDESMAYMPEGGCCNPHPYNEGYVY
Sequence of ETV6 (P41212 whole entry): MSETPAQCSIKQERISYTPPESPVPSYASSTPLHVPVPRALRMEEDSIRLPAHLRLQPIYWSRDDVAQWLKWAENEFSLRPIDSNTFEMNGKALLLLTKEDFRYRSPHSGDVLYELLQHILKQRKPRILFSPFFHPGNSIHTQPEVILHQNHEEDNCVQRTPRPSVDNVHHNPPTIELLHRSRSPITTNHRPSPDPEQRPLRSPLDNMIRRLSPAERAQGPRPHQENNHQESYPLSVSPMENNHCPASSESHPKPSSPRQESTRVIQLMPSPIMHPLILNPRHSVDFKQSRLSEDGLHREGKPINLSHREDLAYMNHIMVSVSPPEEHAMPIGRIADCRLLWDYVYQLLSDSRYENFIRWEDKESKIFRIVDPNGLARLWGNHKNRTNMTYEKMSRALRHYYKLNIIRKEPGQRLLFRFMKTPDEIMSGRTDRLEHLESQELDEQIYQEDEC

In the case of CGGCTG, the binding signal with GABPA was 1.03 fold enrichment (6-mer frequency, TF over GST control); with ERG it was 1.04 fold enrichment (6-mer frequency, TF over GST control); with EHF, 1.05 fold enrichment (6-mer frequency, TF over GST control); with SPIB, 1.03 fold enrichment (6-mer frequency, TF over GST control); with ETV5, 1.01 fold enrichment (6-mer frequency, TF over GST control); in the experiment with SPIC, 1.12 fold enrichment (6-mer frequency, TF over GST control). Also, the binding signal in the experiment with ELF4 was 1.12 fold enrichment (6-mer frequency, TF over GST control); in the experiment with ETV3L, 1.02 fold enrichment (6-mer frequency, TF over GST control); with ETS2 it was 1.07 fold enrichment (6-mer frequency, TF over GST control); with ETV7 it was 1.1 fold enrichment (6-mer frequency, TF over GST control); in the experiment with ETV3 it was 1.01 fold enrichment (6-mer frequency, TF over GST control).
Turning to GCAATC, the binding signal with ELK1 is 1.05 fold enrichment (6-mer frequency, TF over GST control); with GABPA, 1.04 fold enrichment (6-mer frequency, TF over GST control); in the experiment with ERG it was 1.03 fold enrichment (6-mer frequency, TF over GST control); with ELF1 it was 1.09 fold enrichment (6-mer frequency, TF over GST control); with SPIB, 1.05 fold enrichment (6-mer frequency, TF over GST control); in the experiment with ETV5, 1.06 fold enrichment (6-mer frequency, TF over GST control). The binding signal in the experiment with ELF4 was 1.02 fold enrichment (6-mer frequency, TF over GST control); with ELK4, 1.07 fold enrichment (6-mer frequency, TF over GST control); with ETV1 it was 1.06 fold enrichment (6-mer frequency, TF over GST control); with ERF, 1.03 fold enrichment (6-mer frequency, TF over GST control); with ETV3L, 1.01 fold enrichment (6-mer frequency, TF over GST control); with ETS2, 1.04 fold enrichment (6-mer frequency, TF over GST control). Further, the binding signal with ETV3 was 1.06 fold enrichment (6-mer frequency, TF over GST control); with ETV6, 1.11 fold enrichment (6-mer frequency, TF over GST control).
